Compounds with a hit are over-represented: about 8.7% of the library has one in this group of screens.
12-LOX inh: inhibitors of human 12S-lipoxygenase ALOX12 | P18054 | purified 12hLO, xylenol orange hydroperoxide absorbance | Potency, µM (highest dose often 108 µM), for inactives: top-dose activity change, negative = inhibition, usual class: inhibitors | 580,000 compounds, 1.1% hits | AID 1671190; note: % is set by controls: 0 for no effect and ±100 for the full control effect
Target sequence (P18054 whole entry, looked up): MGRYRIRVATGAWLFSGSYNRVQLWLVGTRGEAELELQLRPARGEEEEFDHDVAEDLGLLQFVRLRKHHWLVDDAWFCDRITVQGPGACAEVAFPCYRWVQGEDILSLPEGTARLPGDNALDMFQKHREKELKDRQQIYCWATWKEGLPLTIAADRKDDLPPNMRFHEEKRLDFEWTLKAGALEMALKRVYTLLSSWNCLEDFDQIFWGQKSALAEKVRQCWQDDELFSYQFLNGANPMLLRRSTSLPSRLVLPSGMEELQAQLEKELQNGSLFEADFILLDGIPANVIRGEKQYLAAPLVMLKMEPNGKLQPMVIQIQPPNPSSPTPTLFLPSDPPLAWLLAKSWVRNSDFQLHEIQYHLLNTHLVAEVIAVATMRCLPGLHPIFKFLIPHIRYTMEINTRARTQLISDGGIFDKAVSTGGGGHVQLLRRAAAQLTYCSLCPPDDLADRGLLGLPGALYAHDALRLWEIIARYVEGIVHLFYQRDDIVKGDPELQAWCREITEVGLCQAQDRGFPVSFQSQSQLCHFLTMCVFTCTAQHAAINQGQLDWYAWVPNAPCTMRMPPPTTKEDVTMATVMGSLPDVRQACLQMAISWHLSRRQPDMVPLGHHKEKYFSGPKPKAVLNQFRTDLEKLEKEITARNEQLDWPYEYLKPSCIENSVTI
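Purified human 12hLO at 150 nM in 25 mM Hepes, 0.01% Triton X-100, pH 7.0, preincubated 15 min at room temperature with compound. Reaction started with 40 uM arachidonic acid, 30 min at room temperature. Hydroperoxide measured by Fe-xylenol orange, 573/405 nm absorbance ratio.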
G9a block: G9a (human) methyltransferase inhibition; Potency, µM (doses to about 102 µM), without a hit: top-dose activity, negative = inhibition, usual class: inhibitors; 350,000 compounds, 8.8% hits; Q96KQ7; G9a H3K9 monomethylation, AlphaScreen, 2 h; note: % is set by controls: 0 for no effect and ±100 for the full control effect; nearly all actives have a fitted effect of over 75% in size
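Compounds were preincubated with 20 nM G9a for 15 min, after which biotinylated H3K9 peptide (500 nM) and SAM (20 uM) started a 2 h room-temperature reaction. Monomethylated product was quantified by antibody-based AlphaScreen chemiluminescence.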
Sfp inh: Sfp phosphopantetheinyl transferase inhibition; Q9F4F7; Biochemical Sfp PPTase activity, qHTS; 310,000 compounds, 3.5% hits; Potency, µM, for inactives: largest response in the series, negative = inhibition, hits mostly inhibitors;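 note: the enzyme is Sfp with the accession as filed and its product quenches rhodamine fluorescence; 0% = enzyme reaction without inhibitor and -100% = no enzyme wells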
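Buffer: 50 mM Hepes-Na pH 7.6, 10 mM MgCl2, 0.01% Nonidet P-40, 0.01% BSA. Enzyme 15 nM, pre-exposed to compound 15 min; substrates then added and fluorescence change tracked over 30 min.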
JMJD2A Tudor: blocks the human JMJD2A Tudor domain. O75164. Potency, µM (titrated, usually from 114 µM), for inactives: at the highest dose activity change, negative = inhibition, most hits filed as inhibitors. AlphaScreen JMJD2A-Tudor / H3K4me3 peptide binding. AID 504339. 390,000 compounds, 4.4% hits; note: % is set by controls: 0 for no effect and ±100 for the full control effect; nearly all actives have a fitted effect of over 50% in size
HP1b binding inh: inhibitors of HP1-beta chromodomain binding to methylated histone tails; P83916; AlphaScreen HP1-beta / biotin-H3K9me3 peptide binding; Potency, µM (doses to about 114 µM), inactives show at the highest dose activity change, negative = inhibition, actives largely listed as inhibitors; 390,000 compounds, 0.56% hits; note: nearly all actives have a fitted effect of over 70% in size
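AlphaScreen: HP1-beta (50 nM) preformed 30 min with biotin-H3(1-18)K9me3 peptide (50 nM) in PBS pH 7.4, 0.01% Tween-20. Compound added for 30 min at RT, then streptavidin donor/nickel chelate acceptor beads (10 ug/mL) for 30 min.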
BAZ2B inh: BAZ2B (human) inhibition; Q9UIF8; AlphaScreen BAZ2B-H3K14Ac peptide displacement; Potency, µM (series often up to 114 µM), for inactives: top-dose activity change, negative = inhibition, hits mostly inhibitors; 360,000 compounds, 4.4% hits; note: % is set by controls: 0 for no effect and ±100 for the full control effect; nearly all actives have a fitted effect of over 60% in size
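BAZ2B 50 nM plus b-H3(5-23)K14Ac 50 nM, PBS pH 7.4/0.01% Tween-20, 30 min RT; compound added (max 110 uM), 30 min RT; streptavidin donor/Ni-chelate acceptor beads 10 ug/mL final, 20 min dark; AlphaScreen read.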
An asterisk follows results filed as active; ? = inconclusive; · = not tested or not shown; [ ] = another dose, or the depositor's remark. Calls come from the whole dose curve; as a rule, active = well fitted curve in the direction sought with a large enough effect; inconclusive = small, poorly fitted or top-dose-only effect, or another doubt; inactive = no such curve, though single readings can be large; an effect the other way counts as inactive or inconclusive. Potency is the fitted concentration of half-maximal effect.

SMILES	12-LOX inh	G9a block	Sfp inh	JMJD2A Tudor	HP1b binding inh	BAZ2B inh
Cc1nn(-c2ccccn2)c2nc(-c3cccs3)cc(C(=O)NCc3ccco3)c12	8.2%	44.7µM*	?	?	22.4%	-10.9%
Oc1ccc2c(c1)C1CCCC1(N1CCOCC1)O2 (stereo unspecified)	164.7%	8.91µM*	50.1µM*	-19.9%	?	?
C#CCOCCOCCOCCNc1nc(N2CCOCC2)nc(N2CCN(C(=O)[C@H](Cc3cc4ccccc4[nH]3)n3cc([C@@H](N)C(C)CC)nn3)CC2)n1 (stereo partly specified)	1.3%	?	-4.2%	?	20.9%	?
CCC(=O)NC(=S)Nc1ccccc1C(=O)NC1CCCCC1	-9.0%	-25.5%[59 µM]	0.5%	-4.4%	30.2%	-12.5%
COc1cc([N+](=O)[O-])cc(/C=N/N(CCC#N)C(C)=O)c1O	-26.1%	44.7µM*	12.8%	-6.9%	11.0%	?
Cc1noc([C@@H]2CN(Cc3cc(F)ccc3F)C[C@H]2CO)n1	23.6%	·	·	·	·	·
COc1cccc2oc(C(=O)c3cc(C)sc3C)cc12	-1.0%	·	·	·	·	·
Cc1ccc(CNC(=O)CN2C(=O)c3ccccc3S2(=O)=O)cc1	-17.9%	14.7%	10.1%	0.7%	-0.3%	0.0%
CCOc1ccc(/C(O)=C2/C(=O)C(=O)N(CCOCCO)C2c2cccnc2)cc1 (stereo unspecified)	?	·	22.3%	79.4µM*	11.8%	-6.5%
CCc1nnc(NS(=O)(=O)c2ccc(N/C=C\C(=O)c3ccc(F)cc3)cc2)s1	-20.1%	·	11.7%	-15.9%	20.5%	?
Cc1cccc(-c2nnc(C(C)Sc3n[nH]c(N)n3)o2)c1 (stereo unspecified)	4.8%	·	·	·	·	·
C=CCOc1ccccc1OC[C@H](O)CNC(C)C	·	20.5%[21.5 µM]	2.5%	·	·	·
O=C(Cn1nnc(-c2ccccc2)n1)N=Nc1c(O)[nH]c2ccccc12	-15.8%	-1.1%[59 µM]	89.1µM*	-16.4%	13.8%	-3.3%
O=S(=O)(c1ccccc1Cl)N1CCn2cccc2C1c1ccccc1F (stereo unspecified)	-26.9%	·	·	·	·	·
COc1ccccc1N1CCN(C(=O)c2cc(-c3ccco3)on2)CC1	?	44.7µM*	1.5%	?	2.9%	-8.2%
COc1ccc2[nH]c(C)c(CCNC(=S)Nc3ccc(C)cc3)c2c1	?	?	-2.2%	50.1µM*	-23.4%	·
C#CCOCCOCCOCCNc1nc(N2CCN(C(=O)Cn3cc(CCCN=C(N)N)nn3)CC2)nc(N2CCN(C(=O)[C@H](C)n3cc(CCCN=C(N)N)nn3)CC2)n1	?	56.2µM*	-5.2%	-22.5%	27.5%	?
COc1ccc(S(=O)(=O)NCC(c2cccnc2)N2CCN(c3ccccc3)CC2)cc1C (stereo unspecified)	6.8%	50.1µM*	-0.1%	?	-12.9%	?
Cc1noc(C)c1NC(=O)N(C)C[C@@H]1Oc2c(NC(=O)c3ccncc3)cccc2C(=O)N([C@H](C)CO)C[C@@H]1C	?	·	·	35.5µM*	3.7%	·
CN1CCN(C(=O)c2sc(=S)n(-c3ccccc3)c2N)CC1	?	?	-94.3%	100µM*	?	-6.8%
O=C(N/N=C/c1cccnc1)c1cccc(F)c1	87.0%	13.1%	17.7%	1.4%	43.7%	6.0%
O=C(NC[C@H]1O[C@@H](CO)[C@@H](O)[C@H]1N1CCN(c2cccc(C(F)(F)F)c2)CC1)c1ccccc1	48.2%	·	·	·	·	·
Cc1ccc(C)c(NC(=O)N2CCCC(Cn3cnc4cccnc43)C2)c1 (stereo unspecified)	19.2%	·	·	·	·	·
CCCCN1C(=O)C(=O)N(Cc2cc(=O)oc3cc(C)ccc23)C1=O	-8.0%	·	·	·	·	·
CCCCOCCCNC(=O)CCC(=O)NCCC1=CCCCC1	-11.1%	·	·	·	·	·
SMILES	12-LOX inh	G9a block	Sfp inh	JMJD2A Tudor	HP1b binding inh	BAZ2B inh
O=C(O)C1Nc2c(Cl)cc(Cl)c(Cl)c2C2C=CCC12 (stereo unspecified)	3.16µM*	·	·	56.2µM*	?	·
CC(C)c1ccc(NC(=O)Cc2nn(C)c(=O)c3ccccc23)cc1	-14.6%	·	·	·	·	·
COc1ccccc1C1NC(=O)N(CC2CC2)C2=C1C(=O)OC2 (stereo unspecified)	-1.1%	·	·	·	·	·
CSCCOc1ccc(-c2ccccc2)cc1	-3.5%	·	·	·	·	·
Cc1ccc(C(=O)N2CCCC3(C2)NC(=O)N(Cc2cccc(Cl)c2)C3=O)cc1F (stereo unspecified)	2.5%	·	·	·	·	·
COc1ccc(-c2cc(C(F)(F)F)c3c(=O)n(-c4ccccc4)[nH]c3n2)cc1	·	12.6µM*	-26.4%	56.2µM*	-38.5%	?
O=C(c1ccccc1)N1N=C(c2ccccc2)CC1c1ccccc1O (stereo unspecified)	-12.6%	?	10µM*	11.2µM*	?	?
O=C(CN1C(=O)C2CCCCC2C1=O)Nc1nc(-c2ccccn2)cs1 (stereo unspecified)	-22.4%	?	15.8µM*	79.4µM*	?	35.5µM*
CCOC(=O)c1c(C)oc2ccc(O)c(CN3CCCCC3)c12	-11.9%	1.1%[12.7 µM]	-4.4%	-6.3%	18.8%	15.3%
Nc1c(C(=O)Nc2ccc(Cl)c(C(=O)O)c2)sc2nc3c(cc12)CCCC3	-8.8%	44.7µM*	5.0%	-2.1%	43.7%	-14.9%
COc1cccc(-c2csc(N3CCN(C(=O)C4CCCCC4)CC3)n2)c1	4.1%	14.1µM*	?	?	-25.9%	?
CC(C)(C)c1cn(-c2ccc(F)cc2)c(=S)[nH]1	-19.0%	1.41µM*	?	25.1µM*	23.4%	-6.7%
O=[N+]([O-])c1cc(C(F)(F)F)cc([N+](=O)[O-])c1NCCCNc1ccc([N+](=O)[O-])c2cccnc12	-8.7%	3.55µM*	2.3%	?	-38.3%	-36.8%
Cc1cc(=O)n(CC(=O)Nc2cccc(C(F)(F)F)c2)c(N2CCN(c3ccccc3)CC2)n1	5.8%	·	·	·	·	·
COc1cccc(CNc2ccc(S(N)(=O)=O)cc2)c1OC	11.1%	13.6%[12.7 µM]	12.2%	-7.4%	25.3%	0.7%
O=C(OC(c1ccccc1)c1nccc2ccccc12)c1cc([N+](=O)[O-])cc([N+](=O)[O-])c1 (stereo unspecified)	-10.2%	10µM*	2.5%	?	?	?
CN(C)c1ccc(NC(=O)CN2CCc3ccccc3C2)cc1	-22.7%	12.6µM*	11.3%	50.1µM*	?	39.8µM*
COc1cccc(CN(C)C(=O)CNC(=O)c2ccc(-c3ccccc3)cc2)c1OC	12.7%	44.7µM*	-2.1%	-21.2%	-0.3%	-0.3%
